# Key:
# Format in all cases: functional
# Plasmodium falciparum [1] = experiment: GSK_TCMDC: Inhibition of Plasmodium falciparum 3D7 in whole red blood cells, using parasite LDH activity as an index of growth. Test compounds present at 2uM
# Plasmodium falciparum [2] = experiment: GSK_TCMDC: Inhibition of Plasmodium falciparum Dd2 in whole red blood cells, using parasite LDH activity as an index of growth. Test compounds present at 2uM
# HepG2 = experiment: GSK_TCMDC: Percent inhibition of human HepG2 cell line. Test compounds present at 10uM.
SMILES,Inhibition (Plasmodium falciparum [1]),Inhibition (Plasmodium falciparum [2]),Inhibition (HepG2)
c1ccc2[nH]c(-c3ccc(-c4ccc(CN5CCC(N6CCCCC6)CC5)cc4)s3)nc2c1,99%,100%,26%
Cc1cccc2nc(-c3cccc(-c4ccc(NC(=O)c5cnccc5C(F)(F)F)cc4)c3)[nH]c12,100%,37%,60%
COc1ccc2nccc([C@@H](O)CN3CCC(NC(=O)c4cc5ccccc5[nH]4)CC3)c2c1.CS(=O)(=O)O,96%,55%,19%
Cn1ccc2c3c(N)nc(N)nc3ccc21,91%,17%,59%
CS(=O)(=O)Nc1ccc2[nH]cc(C3CCN(CC(O)C4CCN(C(=O)/C=C/c5ccc(Cl)c(Cl)c5)CC4)CC3)c2c1.O=C(O)C(F)(F)F (stereo not given),100%,0%,28%
O=C(CC1CCCCC1)NCC(NCCCNc1cc(=O)c2ccccc2[nH]1)c1cc(Br)cc(Br)c1 (stereo not given),95%,52%,8%
COc1ccc(Cc2nc3c(n2C(C)=O)SC(c2ccc(Cl)c(Cl)c2)=NN3C(C)=O)cc1,94%,22%,0%
Cc1cccc2nc(-c3ccc(-c4cccc(CN5CC(C)OC(C)C5)c4)s3)[nH]c12.O=C(O)C(F)(F)F (stereo not given),98%,79%,6%
c1ccc(OCCCCN2CCCCC2)cc1,95%,1%,2%
C=CC[C@H](C[C@H](O)[C@H](Cc1ccccc1)NC(=O)c1ccc(-n2cccn2)cc1)C(=O)NC1CCCCC1,96%,0%,1%
